This is a sample that favours compounds with a hit; in the whole collection about 1.4% have one here.
PrPC TRFRET – inhibitors of human cell surface prion protein PrPC; inhibition, % at 13.8 µM; TR-FRET read-out; P04156; 0.43% of 370,000 active; in the data active = inhibition above about 24%; also: 0% = median of the test wells and 100% = reference compound wells
Vc quorum ag-1 – inducers of Vibrio cholerae quorum light production without autoinducers. V. cholerae BH1578 lux reporter, luminescence, 6 h. activation, % at 18.7 µM. 0.16% of 350,000 active. AID 588436; in the data active = activation mostly above about 9.7%, no sharp cut-off
SSB-PriA inh – K. pneumoniae PriA-SSBct interaction inhibition. AlphaScreen SSBct-PriA binding, biotinylated peptide. inhibition, % at 33 µM. 0.6% of 430,000 active. AID 1272365; in the data active = inhibition mostly above about 37%, no sharp cut-off; inactive = mostly below about 20%;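 also: plate controls were negative control peptide for no effect and reference peptide for full effect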
PrP UTR inh – inhibition of PrP 5' UTR reporter expression; cell-based PrP 5' UTR mRNA reporter, plate reader; inhibition, % (concentration not given with the values); 0.35% of 340,000 active; in the data active = inhibition above about 52%; also: 0 = median of the neutral control wells
FadD28 FP inh – M. tuberculosis FadD28 bisubstrate binding inhibition; inhibition, % at 12.5 µM; 0.22% of 360,000 active; FadD28 bisubstrate probe binding, fluorescence polarization; in the data active = inhibition above about 8.5%, passing the limit was not always enough
Vc quorum ag-2 – induces V. cholerae light production without autoinducers | 620 tested, under 10 active | activation, % at 50 µM | shares compounds with Vc quorum ag-1 | V. cholerae BH1578 lux reporter, luminescence, 6 h; call rule not given here
HeLa tox – HeLa cell viability loss at 24 h | shares compounds with Vc quorum ag-1 | CellTiter-Glo ATP luminescence | activity change, negative = cytotoxicity, % at 35 µM | 25 tested, under 10 active | AID 624140;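 active = signal drop with fitted half-maximal concentration at or below twice the highest valid dose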
* = called active by the depositor; i = inactive; · = no result given; + = active, no number.

SMILES	PrPC TRFRET	Vc quorum ag-1	SSB-PriA inh	PrP UTR inh	FadD28 FP inh	Vc quorum ag-2	others
Cc1ccc(S(=O)(=O)Nc2cc(C(=O)NCCN(C)C)ccc2N2CCCCC2)cc1	-9	17*	-1	-4	1	0
Cc1cc(O)c(C(c2cccs2)c2c(O)cc(C)[nH]c2=O)c(=O)[nH]1	·	·	-7	·	·	·
CCNC(=O)N1Cc2cncnc2C1	·	·	-5	·	·	·
Nn1c(SCC(=O)Nc2ccc(F)cc2)nnc1-c1ccccn1	1	0	7	-21	1	·
c1ccc(Nc2ccc(Nc3ccccc3)cc2)cc1	-4	0	28	-40	-1	·
COc1ccccc1NC(=O)COC(=O)c1cc2ccccc2s1	·	·	·	·	·	·	HeLa tox=9
CCOC(=O)c1ccc(NC(=O)c2cc(C)nn2CC)cc1	·	·	-4	·	·	·
CCCN1CCCc2cc(CCNC(=O)C(=O)NCC)ccc21	·	·	24	·	·	·
CC(C)C(NC(=O)c1ccc(S(=O)(=O)N2CCOCC2)cc1)c1nc2ccccc2[nH]1 (stereo unspecified)	10	14	-11	1	2	0
COc1ccc(N(C[C@H](O)Cn2c3ccc(Br)cc3c3cc(Br)ccc32)S(=O)(=O)c2ccc(Cl)cc2)cc1	·	·	-19	·	·	·
CCOc1ccc(NC(=O)C2CCN(c3ccc(S(=O)(=O)c4ccc(C)cc4)nn3)CC2)cc1	·	·	-14	·	·	·
CCCN1CCN(C(=O)CCCNC(=O)Cn2cnc3sc(C)c(C)c3c2=O)CC1	0	14	-18	-25	0	5
CC(=O)c1cccc(NC(=O)COC(=O)Cc2ccc(Cl)cc2)c1	1	14	-2	-2	-4	0
COc1ccccc1CNC(=O)c1ccc(S(=O)(=O)N(C)c2ccccc2)cc1	1	14	-3	-25	-4	0
CN(C)c1ccc2nc3ccc(=[N+](C)C)cc-3sc2c1	-24	0	1	-51	2	·
Cc1c(Cl)cccc1NC(=S)N1CCN(S(=O)(=O)c2cccs2)CC1	-3	-4	0	-27	-1	·
CCOc1ccc(N(CC(=O)NN=Cc2cc(Br)c(C)o2)S(C)(=O)=O)cc1	·	·	-18	·	·	·
COc1ccc(CC(=O)N2CCN(c3ccc(-c4ccc(C)cc4)nn3)CC2)cc1	·	·	-2	·	·	·
CSc1ccc(/C=N/Nc2ccc(S(=O)(=O)Nc3ccccc3C(=O)O)cc2[N+](=O)[O-])cc1	·	·	i	·	·	·
O=C(Cc1ccc([N+](=O)[O-])cc1)N1CCCCCC1	-4	-1	-17	-28	-5	·
C=CCNC(=O)CCCOc1ccc(C)cc1	-6	35*	-13	-22	-1	10
O=C(Nc1nc(C(=O)N2CCc3ccccc3C2)cs1)c1ccccc1	·	·	-5	·	·	·
Oc1c(Cl)cc(CN2CCCCC2)c2cccnc12	·	i	·	-10	-1	·
Cc1ccc(C)c(S(=O)(=O)N2CCN(C(=O)c3n[nH]c(=O)c4ccccc34)CC2)c1	-4	32*	-13	-12	-4	323
CCOc1ccccc1NC(=O)Cc1csc(Nc2cccc(Cl)c2)n1	·	·	5	·	·	·
SMILES	PrPC TRFRET	Vc quorum ag-1	SSB-PriA inh	PrP UTR inh	FadD28 FP inh	Vc quorum ag-2	others
Cn1c(=O)oc2cc(S(=O)(=O)N3CCN(c4ccc(F)cc4)CC3)ccc21	7	97*	-16	-20	1	4
O=C(Cc1csc(SCc2ccc(Br)cc2)n1)NCc1cccnc1	·	·	-3	·	·	·
COc1ccc(Cl)cc1NC(=O)COC(=O)c1ccc(C)o1	2	·	-8	-47	-4	i	HeLa tox=-7
COc1ccc(S(=O)(=O)N2CCCCC2)cc1NC(=O)c1ccc(OC)c(OC)c1	5	14	9	-29	-5	0
O=C(Nc1ccc(-c2cn3ccsc3n2)cc1)c1ccc(F)c(S(=O)(=O)N2CCOCC2)c1	13	12	6	-8	-3	0
CN(c1ccc(C(=O)NCc2cccnc2)cc1)S(=O)(=O)c1ccc(Cl)cc1	10	0	9	-8	0	·
Cc1ccc(C(CNC(=O)C(=O)NCCc2c[nH]c3ccccc23)N2CCN(C)CC2)cc1 (stereo unspecified)	·	·	0	·	·	·
CCNC(=O)NC[C@@H](c1cn(C)c2ccccc12)N(C)C	·	·	-3	·	·	·
Cc1ccc(CNc2nnnn2C)cc1	6	0	2	-11	0	·
COc1cccc(C(C)(O)c2nc(-c3cccc(C(=O)O)c3)cs2)c1 (stereo unspecified)	-4	2	·	·	-1	·
O=C(NCCn1cnc2ccsc2c1=O)c1cc(-c2cccnc2)on1	·	·	-6	·	·	·
CCOc1ccc(Cl)cc1S(=O)(=O)NC(C)C	·	·	-2	·	·	·
O=c1ccc(-c2ccccc2)nn1CCN1CCN(S(=O)(=O)c2ccc3c(c2)OCCO3)CC1	·	·	-12	·	·	·
CCOc1ccccc1NC(=O)NC[C@H]1CC(=O)N(c2ccc(F)cc2)C1	·	·	0	·	·	·
CCCc1cc(=O)[nH]c(Nc2ccc(N3CCCCC3)cc2)n1	3	+	16	-11	0	i
CCCC(=O)NC(c1ccc(Cl)cc1)c1ccc2cccnc2c1O (stereo unspecified)	18	2	-6	28	-3	·
COc1ccccc1CNC(=O)c1ccc(=O)n(Cc2ccc(F)cc2)n1	·	·	-2	·	·	·
CSc1ccc(C#N)cc1NC(=O)c1ccc(Cl)cc1Cl	1	186*	-1	-8	-1	0
CCCn1nnnc1NCc1ccc(C(C)C)cc1	9	·	-1	-16	0	i	HeLa tox=6
CCN1CCN(C(=S)NC(=O)c2cccs2)CC1	-1	i	-12	-14	-1	·
CN(C(=O)Cn1cc(C(F)(F)F)cc(Cl)c1=O)C1CCS(=O)(=O)C1 (stereo unspecified)	3	14	-8	-6	-2	1
O=C(Nc1ccccc1C(=O)NCCCn1ccnc1)c1ccccc1	·	0	4	-41	-2	·
CCC1C(=O)NCCN1C(=O)CCc1nnc(CCc2ccc(OC)cc2)o1 (stereo unspecified)	4	11	2	-20	-4	0
Cc1ccc(Cn2nc(C)c(NC(=O)c3cc(-c4ccco4)on3)c2C)cc1	·	-1	16	-32	-1	·
CCCCn1c(=O)[nH]c(=O)c2c1nc(COc1ccc(C#N)cc1)n2CCC	-9	12	-26	6	-5	0
O=C(O)CCSc1ccc(Cl)cc1	·	·	-14	·	·	·
CCn1nnnc1NCc1ccc(N2CCCC2)cc1	0	·	-13	-19	-3	i	HeLa tox=13
COc1ccc(C)c2sc(N(CCN3CCOCC3)C(=O)c3cc(C)no3)nc12	·	·	9	·	·	·

Screens (PubChem)
